This is an account of results in PubChem BioAssay AID1626 (SRMLSC, 2009).

Screen size: about 220,000 compounds; about 2,000 (0.91%) were called active. Roughly 2% stayed inconclusive and do not appear here. Cut-off read from the data, not from the text of the source: inconclusive = inhibition above about 80% without an active follow-up result; inactive = below that; test concentration not stated here. Not all results are given here. Potency and affinity values are given separately.

What is called inhibition is the relative decrease from the control value, in per cent.

The test can be described thus: M. tuberculosis H37Rv growth inhibitors, H37Rv strain (AID 1626).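 Note: bacteria incubated seven days before Alamar blue readout; 0% = bacteria only wells and 100% = bacteria with antibiotic wells.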 As to conditions: stronger effect = higher value, concentration not given here.
On to `C=CCn1nnnc1-c1cc(Cl)cc(Cl)c1`, for which the inhibition is 2.4% (inactive).

As for `CCCn1nc(C(=O)OCC(=O)c2c(N)n(C)c(=O)n(C)c2=O)c2ccccc2c1=O`, the inhibition is 5.18% (inactive).

As to `N#Cc1c(/N=C/c2cccnc2)sc2c1CCCC2`, the inhibition is 2.15% (inactive).

As to `O=C(CN1C(=O)c2ccccc2C1=O)Nc1cccc2cccnc12`, the inhibition was 7.46% (inactive).

For `CC1=CC(C)(C)N(C(=O)CSc2nncn2C)c2ccccc21`, the inhibition was 4.36% (inactive).

Take `C=CCN(CC=C)S(=O)(=O)c1ccc(NC(=S)NC(=O)/C=C/c2cccc3ccccc23)cc1`: the inhibition is 2.67% (inactive).

As to `CC(C)(C)OC(=O)NNC(=S)NCc1ccc(Cl)cc1`, the inhibition was -13% (inactive).

As for `CCc1ccc2[nH]c(=O)c(CN(Cc3ccccc3OC)C(=O)Nc3ccccc3OC)cc2c1`, the inhibition is 7.78% (inactive).

For `CC1CCN(C(=O)CSc2nnc(-c3cccnc3)n2C2CCCCC2)CC1`, the inhibition was -2.09% (inactive).

Take `COc1cc(-c2cc(C(=O)Nc3ccc(S(=O)(=O)Nc4ncccn4)cc3)c3ccccc3n2)cc(OC)c1OC`: the inhibition is 40.2% (inactive).

As for `Cc1cc(C)cc(OCc2nnc(SCC(=O)N3CCN(c4ccccc4)CC3)o2)c1`, the inhibition was -4.78% (inactive).

Turning to `Cc1cccc(C(=O)c2c(N)sc3c2CCC(C)C3)c1` (centres undefined), the inhibition was 5.18% (inactive).

As for `CCOc1ccc(S(=O)(=O)NCCN2CCOCC2)c2ccccc12`, the inhibition is -4.29% (inactive).

For `CCOC(=O)C1(CC2CCCCO2)CCN(C(=O)Nc2ccccc2SC)CC1` (centres undefined), the inhibition is 6.6% (inactive).

As for `CCC(=O)N1CCN(c2c(Cl)cccc2[N+](=O)[O-])CC1`, the inhibition was 4.63% (inactive).

As to `CCCCN(CC)CCCNC(=S)Nc1ccc2nc3n(c(=O)c2c1)CCCCC3`, the inhibition was -5.11% (inactive).

With `O=C(COC(=O)c1n[nH]c2ccccc12)Nc1ccccc1`, the inhibition is -10.9% (inactive).

Take `O=C(NCCN1CCOCC1)c1ccccc1[N+](=O)[O-]`: the inhibition is 1.9% (inactive).

As for `O=C(NCCN1CCOCC1)c1ccc(Cl)cc1[N+](=O)[O-]`, the inhibition is -10.2% (inactive).

As for `O=C(NCCCN1CCOCC1)c1cc(Cl)ccc1[N+](=O)[O-]`, the inhibition is -3.28% (inactive).

Take `O=C(NCCCN1CCOCC1)c1ccc(Cl)cc1[N+](=O)[O-]`: the inhibition was -0.73% (inactive).

For `COc1ccc(CNC(=O)COC(=O)c2n[nH]c3ccccc23)cc1`, the inhibition was 10.8% (inactive).

For `Cc1ccc(SC[C@H](CC(C)C)N2CCN(CCc3ccccc3)CCC2=O)cc1`, the inhibition is 16.3% (inactive).

Consider `CCOc1ccccc1-c1n[nH]c(=S)o1`, for which the inhibition was 6.98% (inactive).

Turning to `COCCOC(=O)C1=C(C)NC(=O)NC1c1c(Cl)nc2c(C)cccn2c1=O` (centres undefined), the inhibition is -7.69% (inactive).

Consider `Cc1noc(C)c1S(=O)(=O)N1CCCC(C(=O)c2cccc(OC(C)C)c2)C1` (centres undefined), for which the inhibition was 0% (inactive).

As for `Cc1nc2cc(C(=O)OCC(=O)NC3CCS(=O)(=O)C3)ccc2n1-c1ccccc1` (centres undefined), the inhibition is -9.28% (inactive).

For the molecule `Cc1nc2cc(C(=O)OCC(=O)NC(C)C(C)C)ccc2n1-c1ccccc1` (centres undefined), the inhibition is -6.92% (inactive).

On to `CCCOc1ccc(/C(O)=C2/C(=O)C(=O)N(CCCOC)C2c2ccncc2)cc1` (centres undefined), for which the inhibition was -0.21% (inactive).

For the molecule `COCCCNS(=O)(=O)c1ccc2c(c1)OCCO2`, the inhibition is -7.88% (inactive).

With `CC(C)c1nc2sc3ccccc3c(=O)c2c(=O)n1Cc1ccccc1`, the inhibition was -7.18% (inactive).

`Nc1ccc(C#Cc2c(-c3ccsc3)oc3ccc(N4CCOCC4)cc23)cc1`: the inhibition is 61.1% (inactive).

In the case of `COc1ccc(-c2ccc3oc(-c4ccc(OC)cc4)c(C#CC4(O)CCCCC4)c3c2)cc1`, the inhibition is 18.4% (inactive).

In the case of `COc1ccc(-c2oc3ccc(N4CCOCC4)cc3c2C#CC2(O)CCCCC2)cc1`, the inhibition was 89.2% (inactive).

For `COc1ccc(C#Cc2c(-c3ccsc3)oc3ccc(-c4cc(OC)c(OC)c(OC)c4)cc23)cc1`, the inhibition was 0.45% (inactive).

With `CCOc1ccc(C(c2c(NC(=O)c3ccccc3)sc(C)c2C)N2CCN(C)CC2)cc1` (centres undefined), the inhibition is 17.1% (inactive).

In the case of `c1ccc(C(c2ccccc2)N2CCN(C(c3ccccn3)c3nnnn3C3CCCC3)CC2)cc1` (centres undefined), the inhibition is 6.45% (inactive).

In the case of `COc1cc(OC)c2c(=O)cc(-c3cccnc3)oc2c1`, the inhibition was -11.6% (inactive).

In the case of `CSc1sc(-c2n[nH]c(=S)n2C)c2c1C=CCC2`, the inhibition was 5.83% (inactive).

Take `COC(=O)c1c(NC(=O)c2ccccc2)sc(C(N)=O)c1C`: the inhibition is -3.85% (inactive).

On to `COC(=O)c1c(NC(=O)c2ccccc2)sc(Cc2ccccc2)c1C`, for which the inhibition was -9.2% (inactive).

Take `CC(O)CCC(=O)NNC1CC(=O)N(c2ccccc2)C1=O` (centres undefined): the inhibition is -8.86% (inactive).

For `C=CCN(c1ccccc1)S(=O)(=O)c1cccc(C(=O)O)c1`, the inhibition was -12.8% (inactive).

`Cc1ccc(-n2nnnc2Sc2nc([N+](=O)[O-])nn2C)cc1`: the inhibition was 0.83% (inactive).

With `Cc1ccc(C)c(-n2nnnc2Sc2nc([N+](=O)[O-])nn2C)c1`, the inhibition was -10.2% (inactive).

As to `Cc1ccc(C2(c3noc(CN4CCC(c5ccncc5)CC4)n3)CCCC2)cc1`, the inhibition is 13.7% (inactive).

In the case of `O=CC1=C(N2CCOCC2)/C(=C\c2ccccc2)CC1`, the inhibition is 0.77% (inactive).

For the molecule `O=C(O)c1ccc(N/N=C/C2=C(N3CCOCC3)C(=C\c3ccccc3)/CC2)cc1`, the inhibition is -3.9% (inactive).

For the molecule `CC(=O)Nc1ccc(NC(=O)/C=C/c2cccc(C(F)(F)F)c2)cc1`, the inhibition is 0.39% (inactive).

Regarding `CCc1ccc2c(c1)C(c1ccncc1)=NNC(c1ccccc1)=N2`, the inhibition is 8.68% (inactive).

Turning to `CCCC(=O)Nc1nnc(SCC(=O)Nc2ccc3c(c2)OCO3)s1`, the inhibition is 5.81% (inactive).

`CN1CCN(C(=O)c2ccc(CSc3nc4ccncc4n3Cc3ccc(F)cc3)cc2)CC1`: the inhibition was -0.01% (inactive).

In the case of `COc1ccc2nc(C)cc(C(=O)O)c2c1`, the inhibition was 0.85% (inactive).

For `COc1ccc(C)cc1NC(=O)CN1CCN(C/C=C/c2ccccc2)CC1`, the inhibition was -3.7% (inactive).

In the case of `O=C(COc1ccc(Cl)cc1)N1CCN(C/C=C/c2ccccc2)CC1`, the inhibition is 0.36% (inactive).

On to `O=C(COc1ccccc1)N1CCN(C/C=C/c2ccccc2)CC1`, for which the inhibition is -6.49% (inactive).

On to `O=C(CN1CCN(C/C=C/c2ccccc2)CC1)Nc1ccc(F)cc1F`, for which the inhibition was -0.62% (inactive).

Turning to `COc1ccccc1NC(=O)C(C)N1CCN(C/C=C/c2ccccc2)CC1` (centres undefined), the inhibition was 11.9% (inactive).

In the case of `O=C(CN1CCN(C/C=C/c2ccccc2)CC1)Nc1ccccc1C(=O)NC1CC1`, the inhibition is -0.65% (inactive).
